From PubChem BioAssay (Tox21)
Where “and” joins values, the source holds several entries; their conditions need not be identical. Equal entries are not always repeated. Inconclusive results are not listed. Some structures have more than one record in an assay (separate samples or runs), and their calls can disagree. Calls of active or inactive are those of the source. Unless noted, calls follow the shape of the dose curve; as a rule, active = well fitted curve in the direction sought with a large enough effect in the repeat runs; inconclusive = weak or mixed curves; inactive = no such curve, though single readings can be large; an effect the other way counts as inactive or inconclusive.

Columns and labels:
[1] = qHTS assay to identify small molecule antagonists of the peroxisome proliferator-activated receptor gamma (PPARg) signaling pathway - cell viability counter screen (AID 743194); also: nearly all actives have a fitted effect of over 55% in size; also: potency is read from the fitted curve at half-maximal effect
Procedure, shortened: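 Cytotoxicity counter screen in PPARg-bla HEK293H cells, same wells as reporter assay. Compounds plus 50 nM rosiglitazone (final) for 17 h at 37 C, then viability read by CellTiter-Glo luminescence.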

[2] = qHTS assay for small molecule agonists of the antioxidant response element (ARE) signaling pathway - cell viability counter screen (AID 743203; calls by dose curve; also: nearly all actives have a fitted effect of over 55% in size; also: potency is read from the fitted curve at half-maximal effect)
Procedure, shortened: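 Viability counter screen: stably transfected ARE-bla HepG2 line, 16 hrs compound exposure at 37C/5% CO2, ATP-based CellTiter-Glo luminescence measured in the reporter wells.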

[3] = qHTS assay for small molecule activators of the heat shock response signaling pathway - cell viability counter screen (AID 743209); also: nearly all actives have a fitted effect of over 50% in size; also: potency is read from the fitted curve at half-maximal effect
Procedure, shortened: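 Viability of HSE-bla HeLa cells is measured with CellTiter-Glo in the wells already used for the reporter read. Compound exposure lasts 5 h at 37 C, and luminescence is read after 30 min at room temperature.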

[4] = qHTS assay for small molecule activators of the heat shock response signaling pathway (AID 743210; active = well fitted activation curve with a large enough effect in the signal ratio in the repeat runs, with a control signal flat, not every such curve was filed as active; the % refers to the signal ratio;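 also: HeLa cells with beta-lactamase reporter driven by heat shock elements; series mostly up to about 63 µM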)
Procedure, shortened: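 Beta-lactamase reporter read-out: FRET substrate fluorescence after 2.5 h at RT, following 5 h compound treatment at 37 C of HeLa cells carrying HSE-driven bla reporter; quantitative HTS format.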

[5] = biological target: Peroxisome proliferator-activated receptor delta (Homo sapiens) (UniProt Q03181); test: qHTS assay to identify small molecule antagonists of the peroxisome proliferator-activated receptor delta (PPARd) signaling pathway (AID 743215; active = well fitted inhibition curve with a large enough effect in the signal ratio in the repeat runs, not every such curve was filed as active; the % refers to the signal ratio;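 also: cells stimulated with agonist L165041 at 300 nM final during compound exposure; series mostly up to about 62 µM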)
Procedure, shortened: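 Plated HEK293H PPARd-bla cells rested 5 h at 37 C and 5% CO2. Compound, then agonist L165041 at 300 nM final, was added; 17 h at 37 C followed. Substrate loading, 2 h room temperature, fluorescence measured.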

[6] = biological target: Bile acid receptor (Homo sapiens) (UniProt Q96RI1); test: qHTS assay to identify small molecule agonists of the farnesoid-X-receptor (FXR) signaling pathway (AID 743220; active = well fitted activation curve with a large enough effect in the signal ratio in the repeat runs, not every such curve was filed as active; the % refers to the signal ratio)
Procedure, shortened: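 FXR-UAS-bla HEK 293T cells carrying a UAS-driven beta-lactamase reporter were plated for 5 h at 37C/5% CO2, then exposed to DMSO-dissolved Tox21 10K compounds for 16 h at 37C. A LiveBLAzer B/G FRET substrate was loaded for 2 h at room temperature before fluorescence reading.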

[7] = qHTS assay to identify small molecule agonists of the peroxisome proliferator-activated receptor delta (PPARd) signaling pathway - cell viability counter screen (AID 743211); also: nearly all actives have a fitted effect of over 55% in size; also: potency is read from the fitted curve at half-maximal effect
Procedure, shortened: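 PPARd-bla HEK293H cells (3000/well) were pre-incubated 5 h at 37 C, then exposed to compound for 17 h at 37 C. After 2 h with LiveBLAzer substrate, CellTiter-Glo was added to the same wells; luminescence read after 30 min at room temperature.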

[8] = qHTS assay to identify small molecule antagonists of the peroxisome proliferator-activated receptor delta (PPARd) signaling pathway - cell viability counter screen (AID 743213); also: nearly all actives have a fitted effect of over 50% in size; also: potency is read from the fitted curve at half-maximal effect
Procedure, shortened: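 In this counter screen, HEK293H cells carrying a UAS-beta-lactamase reporter are co-treated with test compounds and 300 nM L165041 (final) for 17 h at 37 C; cell viability is quantified by CellTiter-Glo luminescence.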

[9] = qHTS assay to identify small molecule agonists of the farnesoid-X-receptor (FXR) signaling pathway - cell viability counter screen (AID 743218); also: nearly all actives have a fitted effect of over 45% in size; also: potency is read from the fitted curve at half-maximal effect
Procedure, shortened: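 Viability of FXR-bla HEK 293T cells is measured by ATP-based CellTiter-Glo luminescence following 16 h compound treatment at 37 C and a prior 2 h room-temperature beta-lactamase substrate step.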

[10] = qHTS assay to identify small molecule antagonists of the farnesoid-X-receptor (FXR) signaling pathway - cell viability counter screen (AID 743221; active = well fitted cell-killing curve with a large enough effect in the repeat runs, not every such curve was filed as active; also: nearly all actives have a fitted effect of over 50% in size; also: potency is read from the fitted curve at half-maximal effect)
Procedure, shortened: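 GeneBLAzer FXR-UAS-bla HEK 293T cells, compound plus chenodeoxycholic acid (50 uM final), 16 h at 37 C. CellTiter-Glo added to the same wells after the beta-lactamase read; luminescence read after 30 min at room temperature as viability.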

[11] = qHTS assay to identify small molecule that activate the aryl hydrocarbon receptor (AhR) signaling pathway - cell viability counter screen (AID 743086);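 also: HepG2 liver cells carrying the AhR DRE luciferase reporter; series mostly up to about 70 µM; nearly all actives have a fitted effect of over 45% in size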
Procedure, shortened: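 HepG2-AhR-luc (HG2L7.5c1) cells, 4000/well, treated 24 h at 37 C with compound; viability measured as CellTiter-Fluor fluorescence after 30 min in the same wells as the luciferase read.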

[12] = qHTS assay for small molecule agonists of the antioxidant response element (ARE) signaling pathway (AID 743202; active = well fitted activation curve with a large enough effect in the signal ratio in the repeat runs, not every such curve was filed as active; the % refers to the signal ratio; also: potency is read from the fitted curve at half-maximal effect)
Procedure, shortened: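 HepG2 ARE-bla reporter line, 2,000 cells/well; 5 h preincubation 37 C/5% CO2; compound (DMSO) 16 h 37 C; B/G FRET substrate 2 h RT; fluorescence intensity.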

[13] = biological target: Peroxisome proliferator-activated receptor delta (Homo sapiens) (UniProt Q03181); test: qHTS assay to identify small molecule agonists of the peroxisome proliferator-activated receptor delta (PPARd) signaling pathway (AID 743212; calls by dose curve)
Procedure, shortened: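 Read-out: beta-lactamase FRET fluorescence after 2 h room-temperature incubation with LiveBLAzer B/G substrate. Cells were HEK293H carrying a UAS-bla reporter for PPARd, treated at 37 C with DMSO-dissolved compounds.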

[14] = biological target: Vitamin D3 receptor (Homo sapiens) (UniProt P11473); test: qHTS assay to identify small molecule agonists of the vitamin D receptor (VDR) signaling pathway (AID 743222; calls by dose curve)
Procedure, shortened: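 Fluorescence from cleaved LiveBLAzer B/G FRET substrate served as readout. VDR-bla cells had been treated 16 h at 37C with test compounds in DMSO, following a 4 h settling period, and substrate was loaded for 2 h at RT.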

[15] = biological target: Vitamin D3 receptor (Homo sapiens) (UniProt P11473); test: qHTS assay to identify small molecule antagonists of the vitamin D receptor (VDR) signaling pathway (AID 743223; active = well fitted inhibition curve with a large enough effect in the signal ratio in the repeat runs, not every such curve was filed as active; the % refers to the signal ratio)
Procedure, shortened: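 VDR-bla cells were treated with compound plus 3 nM final 1alpha,25-dihydroxyvitamin D3 for 16 h at 37C. Beta-lactamase reporter read by B/G FRET substrate fluorescence after 2 h at room temperature. qHTS format.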

[16] = biological target: Peroxisome proliferator-activated receptor gamma (Homo sapiens) (UniProt P37231); test: qHTS assay to identify small molecule agonists of the peroxisome proliferator-activated receptor gamma (PPARg) signaling pathway (AID 743094; active = well fitted activation curve with a large enough effect in the signal ratio in the repeat runs, not every such curve was filed as active; the % refers to the signal ratio)
Procedure, shortened: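 Reporter activation was scored by fluorescence of cleaved LiveBLAzer B/G substrate (1 h, room temperature) in PPARg-bla HEK293H cells previously treated 17 h at 37C with DMSO-dissolved compounds.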

[17] = biological target: Peroxisome proliferator-activated receptor gamma (Homo sapiens) (UniProt P37231); test: qHTS assay to identify small molecule antagonists of the peroxisome proliferator-activated receptor gamma (PPARg) signaling pathway (AID 743191; calls by dose curve; also: nearly all actives have a fitted effect of over 30% in size; also: potency is read from the fitted curve at half-maximal effect)
Procedure, shortened: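 GeneBLAzer PPARg UAS-bla HEK293H cells, 5 h post-plating, exposed to compounds 17 h at 37C. LiveBLAzer B/G FRET substrate added for 1 h at room temperature; beta-lactamase reporter read by fluorescence intensity.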

[18] = biological target: Aryl hydrocarbon receptor (Homo sapiens) (UniProt P35869); test: qHTS assay to identify small molecule that activate the aryl hydrocarbon receptor (AhR) signaling pathway (AID 743085); also: nearly all actives have a fitted effect of over 15% in size; also: potency is read from the fitted curve at half-maximal effect;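 as to activation: HG2L7.5c1 human HepG2 liver cells with stably integrated DRE-driven firefly reporter; series mostly up to about 70 µM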
Procedure, shortened: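 HepG2 cells stably carrying a 20-DRE firefly luciferase reporter (HG2L7.5c1) treated with compound for 24 hr at 37C. Luciferase read by ONE-Glo luminescence, with CellTiter-Fluor viability read first.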

Measured: Potency

Sequence of Vitamin D3 receptor (Homo sapiens) (P11473 whole entry, looked up): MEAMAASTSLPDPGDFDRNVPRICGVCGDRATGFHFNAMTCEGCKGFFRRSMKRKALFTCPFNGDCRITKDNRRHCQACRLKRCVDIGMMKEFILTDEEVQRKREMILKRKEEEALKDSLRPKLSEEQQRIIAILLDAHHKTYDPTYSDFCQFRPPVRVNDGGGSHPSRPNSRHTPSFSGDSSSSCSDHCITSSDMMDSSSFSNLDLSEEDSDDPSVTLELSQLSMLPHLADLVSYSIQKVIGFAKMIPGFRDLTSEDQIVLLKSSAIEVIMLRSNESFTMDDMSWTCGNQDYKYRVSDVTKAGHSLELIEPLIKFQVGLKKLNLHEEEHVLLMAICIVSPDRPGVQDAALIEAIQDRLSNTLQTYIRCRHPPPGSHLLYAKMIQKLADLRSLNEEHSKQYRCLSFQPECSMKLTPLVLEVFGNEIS
Sequence of Bile acid receptor (Homo sapiens) (Q96RI1 whole entry, looked up): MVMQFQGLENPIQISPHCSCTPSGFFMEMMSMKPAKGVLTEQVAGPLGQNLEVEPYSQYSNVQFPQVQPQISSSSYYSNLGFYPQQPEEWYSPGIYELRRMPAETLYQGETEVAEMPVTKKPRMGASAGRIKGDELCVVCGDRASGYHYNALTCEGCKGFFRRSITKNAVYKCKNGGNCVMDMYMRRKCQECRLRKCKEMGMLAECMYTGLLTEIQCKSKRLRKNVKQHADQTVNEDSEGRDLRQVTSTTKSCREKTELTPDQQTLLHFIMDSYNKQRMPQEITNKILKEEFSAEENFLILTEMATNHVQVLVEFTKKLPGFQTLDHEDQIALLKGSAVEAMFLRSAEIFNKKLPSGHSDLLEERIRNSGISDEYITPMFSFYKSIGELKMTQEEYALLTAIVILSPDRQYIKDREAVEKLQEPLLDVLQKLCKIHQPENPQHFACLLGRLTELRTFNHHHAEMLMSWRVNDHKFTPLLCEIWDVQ
Sequence of Aryl hydrocarbon receptor (Homo sapiens) (P35869 whole entry, looked up): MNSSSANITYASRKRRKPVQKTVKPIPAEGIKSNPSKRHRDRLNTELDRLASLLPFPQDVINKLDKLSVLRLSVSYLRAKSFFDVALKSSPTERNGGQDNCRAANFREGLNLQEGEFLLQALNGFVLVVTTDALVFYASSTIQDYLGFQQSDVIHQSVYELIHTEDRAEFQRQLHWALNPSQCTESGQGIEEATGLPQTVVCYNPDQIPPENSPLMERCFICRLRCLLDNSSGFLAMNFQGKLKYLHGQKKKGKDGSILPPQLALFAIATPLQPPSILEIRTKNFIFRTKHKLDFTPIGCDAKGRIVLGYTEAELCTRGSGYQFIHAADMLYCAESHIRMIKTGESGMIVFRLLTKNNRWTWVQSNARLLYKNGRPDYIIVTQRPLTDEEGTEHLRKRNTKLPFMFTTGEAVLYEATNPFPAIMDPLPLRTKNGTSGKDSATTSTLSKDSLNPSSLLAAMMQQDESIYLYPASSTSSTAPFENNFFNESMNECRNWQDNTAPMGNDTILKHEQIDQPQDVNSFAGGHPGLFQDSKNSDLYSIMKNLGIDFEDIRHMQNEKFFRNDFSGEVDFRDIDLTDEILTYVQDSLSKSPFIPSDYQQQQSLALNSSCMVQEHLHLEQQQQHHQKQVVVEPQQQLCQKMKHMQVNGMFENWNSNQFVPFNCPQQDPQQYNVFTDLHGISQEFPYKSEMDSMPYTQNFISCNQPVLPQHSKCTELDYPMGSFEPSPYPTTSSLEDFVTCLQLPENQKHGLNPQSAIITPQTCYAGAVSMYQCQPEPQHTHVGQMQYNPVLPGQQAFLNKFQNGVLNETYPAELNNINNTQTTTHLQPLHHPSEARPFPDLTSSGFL
Sequence of Peroxisome proliferator-activated receptor delta (Homo sapiens) (Q03181 whole entry, looked up): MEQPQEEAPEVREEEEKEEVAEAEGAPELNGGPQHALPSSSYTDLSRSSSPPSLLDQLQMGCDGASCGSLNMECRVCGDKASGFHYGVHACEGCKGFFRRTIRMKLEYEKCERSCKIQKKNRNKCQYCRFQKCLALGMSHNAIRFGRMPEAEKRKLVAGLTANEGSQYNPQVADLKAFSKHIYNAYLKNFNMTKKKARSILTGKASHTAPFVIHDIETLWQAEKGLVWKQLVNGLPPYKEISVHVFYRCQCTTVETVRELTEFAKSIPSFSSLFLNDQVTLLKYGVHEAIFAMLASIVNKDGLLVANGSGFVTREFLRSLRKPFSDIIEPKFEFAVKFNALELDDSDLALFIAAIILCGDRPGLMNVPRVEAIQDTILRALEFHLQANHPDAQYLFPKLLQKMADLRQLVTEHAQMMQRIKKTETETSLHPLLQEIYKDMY
Sequence of Peroxisome proliferator-activated receptor gamma (Homo sapiens) (P37231 whole entry, looked up): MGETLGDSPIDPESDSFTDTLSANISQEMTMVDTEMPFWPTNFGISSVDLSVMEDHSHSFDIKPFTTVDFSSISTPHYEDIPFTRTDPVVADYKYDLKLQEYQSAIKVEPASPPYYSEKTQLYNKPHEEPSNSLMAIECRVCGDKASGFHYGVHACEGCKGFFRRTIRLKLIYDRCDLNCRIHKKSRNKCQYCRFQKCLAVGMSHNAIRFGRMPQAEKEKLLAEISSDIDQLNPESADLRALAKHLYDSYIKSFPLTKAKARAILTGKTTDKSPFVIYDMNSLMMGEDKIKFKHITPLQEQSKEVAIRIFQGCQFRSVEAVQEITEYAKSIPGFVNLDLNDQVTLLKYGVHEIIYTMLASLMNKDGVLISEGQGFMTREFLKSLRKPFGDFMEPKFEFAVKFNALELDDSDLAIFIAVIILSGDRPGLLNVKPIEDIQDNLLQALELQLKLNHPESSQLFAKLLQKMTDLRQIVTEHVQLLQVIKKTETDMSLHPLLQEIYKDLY

Cc1ccc(CCn2c3c(c4cc(Cl)ccc42)CN(C)CC3)cn1
inactive: [1] | [2] | [3] | [4] | [5] | [6]

NC1(c2ccc(-c3nc4ccn5c(=O)[nH]nc5c4cc3-c3ccccc3)cc2)CCC1
inactive: [3] | [4]
active: [1] 4.22 µM | [7] 26.6 µM | [8] 15 µM | [9] 26.6 µM | [10] 33.5 µM

CCCCCCOc1ccc(O)cc1
active: [12] 27.3 µM
inactive: [11] | [2] | [3] | [4] | [7] | [13] | [5] | [9] | [10] | [14]

Brc1ccccc1-c1ccccc1
inactive: [11] | [13] | [10] | [14]

CC1CCCCN1CCCOC(=O)c1ccc(OC2CCCCC2)cc1 (stereo not given)
inactive: [2] | [3] | [4] | [13] | [8] | [5] | [6] | [10] | [15]

CCCCCCCCCC(=O)N(C)C
inactive: [11] | [2] | [3] | [4] | [7] | [8] | [9] | [6] | [10] | [14] | [15]

O=C1OC(=O)c2cccc3cccc1c23
inactive: [11] | [16] | [17] | [1] | [2] | [3] | [4] | [7] | [13] | [5] | [9] | [10]

C=CC(=O)OCCC#N
active: [12] 34.6 µM
inactive: [18] | [11] | [2] | [7] | [8] | [5] | [9] | [6] | [10] | [14] | [15]

Nc1ccc2cc3ccc(N)cc3nc2c1
active: [18] 11.9 µM and 6.11 µM | [2] 24.3 µM and 29.8 µM | [3] 43.6 µM
3.89 µM (active) and inactive: [9]
inactive: [4] | [7] | [10]

CCCCCCCCCCOCC(O)CN (stereo not given)
inactive: [11] | [17]
active: [7] 26.6 µM | [9] 33.5 µM

CN(C)c1ccc(N=NS(=O)(=O)O)cc1
active: [18] 14.5 µM | [12] 8.63 µM
inactive: [2] | [3] | [9] | [10]

COc1ccc(-n2nc(CCC(=O)N(C)O)cc2-c2ccc(Cl)cc2)cc1
active: [17] 3.76 µM
inactive: [1] | [2] | [3] | [13] | [10]

CCC(C)(C)c1cc(O)c(C(C)(C)CC)cc1O
active: [1] 21.9 µM | [2] 54.5 µM | [3] 38.9 µM
inactive: [18] | [11] | [13] | [8] | [5] | [10]

CCC1(c2cnc[nH]2)Cc2ccccc2C1
inactive: [1] | [2] | [3] | [7] | [13] | [9] | [10] | [15]

CC1=C(/C=C/C(C)=C/C=C/C(C)=C\C=O)C(C)(C)CCC1
active: [2] 51.6 µM | [7] 41.3 µM | [9] 46.4 µM
inactive: [18] | [11] | [1]

CN(C)CCOC(c1ccccc1)c1ccccc1 (tested in a mixture with another compound)
inactive: [11] | [1] | [12] | [2] | [3]

O=C1NCN(c2ccccc2)C12CCN(CCCC(c1ccc(F)cc1)c1ccc(F)cc1)CC2
inactive: [11]
active: [1] 26.6 µM | [2] 29.8 µM | [7] 21.1 µM | [9] 26.6 µM | [10] 33.5 µM

O=C(Oc1ccccc1)c1cccc(C(=O)Oc2ccccc2)c1
inactive: [11] | [3]

CC(C)c1cccc(C(C)C)c1N1C(=O)c2ccc(O)cc2C1=O
inactive: [18] | [3] | [9] | [10]
